This passage reports Potency and outcome results from PubChem BioAssay (Tox21).

A number with no mark means an inactive call. Inconclusive results are not listed. Active and inactive are the calls of the source. Unless noted, the call rests on the fitted dose curve; in most records, active means well fitted curve in the direction sought with a large enough effect in the repeat runs; inconclusive means weak or mixed curves; inactive means no such curve, though single readings can be large; an effect the other way counts as inactive or inconclusive.

The nature of assay [1]: qHTS assay for small molecule agonists of the p53 signaling pathway (AID 651631; calls by dose curve; further: nearly all actives have a fitted effect of over 15% in size). In short, it runs like this:
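Beta-lactamase reporter activity under p53 response elements was quantified in HCT-116 cells by FRET fluorescence, following 16 h incubation with test compounds at 37 °C and 2 h substrate development at room temperature.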

Assay [2] can be described thus: qHTS assay for small molecules that induce genotoxicity in human embryonic kidney cells expressing luciferase-tagged ATAD5 (AID 651632). Further: nearly all actives have a fitted effect of over 15% in size. In short, it runs like this:
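Concentration-response screen for ATAD5 upregulation in HEK293T luciferase reporter cells; 16 hr treatment at 37C, then luminescence after 30 min with Amplite at room temperature.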

The nature of assay [3]: qHTS assay for small molecule agonists of the p53 signaling pathway - cell viability (AID 651633; calls by dose curve;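 further: p53RE-bla HCT reporter cells with a stable beta-lactamase p53 reporter; nearly all actives have a fitted effect of over 30% in size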). In short, it runs like this:
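Viability counter-read: CellTiter-Glo luminescence (30 min, room temperature) in the same p53RE-bla plates. These plates had been exposed to compounds for 16 h at 37 C.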

Assay [4] is described as follows: qHTS assay for small molecules that induce genotoxicity in human embryonic kidney cells expressing luciferase-tagged ATAD5 - cell viability (AID 651634; calls by dose curve; further: nearly all actives have a fitted effect of over 25% in size; further: potency means the concentration at half of the fitted maximal effect). The method, boiled down:
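15.5 hr compound or vehicle exposure of HEK293T cells expressing luciferase-tagged ATAD5 at 37C; live-cell protease activity is read by fluorescence after 30 min of CellTiter-Fluor.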

A short description of assay [5]: qHTS assay for small molecule disruptors of the mitochondrial membrane potential - cell viability (AID 720634; calls by dose curve;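 further: human HepG2 liver cancer cells; nearly all actives have a fitted effect of over 20% in size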). In short, it runs like this: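 In this qHTS format, HepG2 cells plated overnight were pinned with compound, incubated 1 hr, and assayed for ATP luminescence with CellTiter-Glo after m-MPI dye addition.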
A short description of assay [6]: qHTS assay to test for compound auto fluorescence at 590 nm (red) in HepG2 cells (AID 720674). In short, it runs like this:
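Red autofluorescence (Ex/Em 540/590 nm, Rose Bengal sodium equivalents) was measured in HepG2 cells, 2,000 per well in MEM plus 10% FBS, plated overnight at 37 C. Readings were taken 1 hr after adding 23 nL compound or DMSO, at 37 C and 5% CO2.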

Assay [7] in a line: qHTS assay to test for compound auto fluorescence at 535 nm (green) in HepG2 cells (AID 720675).
The nature of assay [8]: qHTS assay to test for compound auto fluorescence at 460 nm (blue) in HEK293 cells (AID 720678). The method, boiled down: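 HEK293, 2,000 cells/well, 10% dialyzed FBS; attach 4-5 hr 37C; pin compound or DMSO; o/n 37C/5% CO2; fluorescence 405/460 nm; triamterene-equivalent units.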
The nature of assay [9]: qHTS assay to test for compound auto fluorescence at 590 nm (red) in HEK293 cells (AID 720679). In short, it runs like this:
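Intensity at 540nm excitation and 590nm emission is reported as Rose Bengal sodium-equivalent autofluorescence. Measurements followed overnight exposure (37C, 5% CO2) of HEK293 cells, 2,000 per well, to 23 nL compound.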

Assay [10] is described as follows: qHTS assay to test for compound auto fluorescence at 535 nm (green) in HEK293 cells (AID 720680).
The nature of assay [11]: qHTS assay to test for compound auto fluorescence at 460 nm (blue) in HEK293 cell free culture (AID 720681). The method, boiled down: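 Blue fluorescence (Ex 405/Em 460 nm, triamterene-equivalent) was read immediately after pin transfer of compound or DMSO into medium (DMEM, 10% FBS) without cells.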
The nature of assay [12]: qHTS assay to test for compound auto fluorescence at 535 nm (green) in HEK293 cell free culture (AID 720682). In short, it runs like this:
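Each library compound, or DMSO control, is added by pintool to medium alone, comprising DMEM and 10% FBS. Emission at 535 nm following 485 nm excitation is quantified against fluorescein.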

Assay [13] in a line: qHTS assay to test for compound auto fluorescence at 590 nm (red) in HEK293 cell free culture (AID 720683). The method, boiled down: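 Red-channel autofluorescence of compounds in culture medium (DMEM, 10% FBS), no cells, measured at 540/590 nm. Rose Bengal sodium is the reference fluorophore for equivalence.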
Assay [14] is described as follows: qHTS assay to test for compound auto fluorescence at 590 nm (red) in HepG2 cell free culture (AID 720684). In short, it runs like this:
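Cell-free; medium MEM + 10% FBS; compound or DMSO added by pintool; read Ex 540/Em 590 nm; Rose Bengal sodium as red reference fluorophore.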

A short description of assay [15]: qHTS assay to test for compound auto fluorescence at 460 nm (blue) in HepG2 cell free culture (AID 720685). In short, it runs like this:
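Cell-free plates of MEM plus 10% FBS received 23 nL compound or DMSO vehicle; blue-channel (405/460 nm) intensity scored against triamterene as reference fluorophore.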

The nature of assay [16]: qHTS assay to test for compound auto fluorescence at 460 nm (blue) in HepG2 cells (AID 720687). The method, boiled down: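 Blue-channel autofluorescence (Ex/Em 405/460 nm, triamterene-equivalent) was measured after 1 hr compound exposure at 37 C, 5% CO2. Cells were HepG2, plated overnight at 37 C in MEM plus 10% FBS.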
In assay [17] the target is Glucocorticoid receptor (Homo sapiens) (UniProt P04150). In words: qHTS assay to identify small molecule agonists of the glucocorticoid receptor (GR) signaling pathway (AID 720691; active means well fitted activation curve with a large enough effect in the signal ratio in the repeat runs, not every such curve was filed as active; the % refers to the signal ratio). The note with it: GR-bla HeLa, beta-lactamase reporter ratio, 18 h; activation: at 62.4 µM (top of the series) unless noted. In short, it runs like this: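 Measures GR pathway activation through a GRE-beta-lactamase reporter stably integrated in HeLa cells, with 18 h compound treatment at 37 C and fluorescence detection using a FRET substrate.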

A short description of assay [18]: qHTS assay to test for compound auto fluorescence at 535 nm (green) in HepG2 cell free culture (AID 720686).
Assay [19] addresses Glucocorticoid receptor (Homo sapiens) (UniProt P04150). In words: qHTS assay to identify small molecule antagonists of the glucocorticoid receptor (GR) signaling pathway (AID 720692; active means well fitted inhibition curve with a large enough effect in the signal ratio in the repeat runs, not every such curve was filed as active; the % refers to the signal ratio). The method, boiled down:
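Tox21 10K library screened in concentration-response for blockade of dexamethasone (5 nM final)-induced GRE-bla reporter activity in HeLa cells; 18 h treatment, fluorescence read.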

Sequence of Glucocorticoid receptor (Homo sapiens) (P04150 whole entry, looked up): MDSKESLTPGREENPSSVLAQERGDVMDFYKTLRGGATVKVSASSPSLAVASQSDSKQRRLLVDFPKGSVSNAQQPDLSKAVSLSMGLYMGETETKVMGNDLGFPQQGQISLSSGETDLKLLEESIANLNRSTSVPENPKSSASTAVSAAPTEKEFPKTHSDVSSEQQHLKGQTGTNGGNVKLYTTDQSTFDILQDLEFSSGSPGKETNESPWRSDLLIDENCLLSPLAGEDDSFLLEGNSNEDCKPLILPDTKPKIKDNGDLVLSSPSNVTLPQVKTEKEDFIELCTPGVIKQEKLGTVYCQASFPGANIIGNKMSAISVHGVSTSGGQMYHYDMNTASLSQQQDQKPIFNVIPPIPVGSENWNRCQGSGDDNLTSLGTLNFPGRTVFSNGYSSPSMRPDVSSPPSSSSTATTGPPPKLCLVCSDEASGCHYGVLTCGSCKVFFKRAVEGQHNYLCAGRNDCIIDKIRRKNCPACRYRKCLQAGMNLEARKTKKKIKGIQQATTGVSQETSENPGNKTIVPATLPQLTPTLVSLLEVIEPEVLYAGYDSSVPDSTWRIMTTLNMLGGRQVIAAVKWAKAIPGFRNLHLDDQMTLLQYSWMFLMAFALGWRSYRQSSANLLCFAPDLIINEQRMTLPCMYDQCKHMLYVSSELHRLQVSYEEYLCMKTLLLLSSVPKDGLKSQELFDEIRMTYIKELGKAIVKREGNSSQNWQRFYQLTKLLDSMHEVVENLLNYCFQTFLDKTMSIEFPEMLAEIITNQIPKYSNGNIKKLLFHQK

On to `C[C@@H](c1ncncc1F)C(O)(Cn1cncn1)c1ccc(F)cc1F` (stereo partly drawn), for which the Potency entry in assay [1], in assay [2], in assay [3], in assay [4], in assay [5] and in assay [6] was “inactive” throughout. Moreover, the Potency result in assay [7], in assay [9], in assay [13], in assay [14] and in [17] was “inactive” in each case. The result in assay [8], in assay [10], in assay [11], in assay [12], in assay [15] and in [16] was inactive.

Consider `CCCCCCCCO[C@@H]1O[C@H](CO)[C@@H](O)[C@H](O)[C@H]1O`, for which the Potency result in [1], in [2], in assay [3], in assay [4], in [5] and in assay [6] was “inactive” throughout. In addition, the Potency result in [7], in assay [9], in assay [14] and in assay [17] was “inactive” throughout. Further, the result in [8], in assay [10], in [11], in [12], in assay [15] and in assay [16] was inactive.

Turning to `CC(=O)[O][Al][O]C(C)=O`, the Potency result in [1], in assay [2], in [3], in assay [4], in assay [5] and in assay [6] was “inactive” each time. For the same compound, the Potency result in assay [7], in assay [9], in assay [14] and in [18] was “inactive” each time. In addition, the result in assay [8], in assay [10], in [11], in [12], in assay [15] and in assay [16] was inactive.

On to `Cc1ccc(N=Nc2c(O)c(C(=O)O)cc3ccccc23)c(S(=O)(=O)O)c1`, for which the Potency result in assay [1], in assay [2], in assay [3], in assay [5], in [6] and in [7] was “inactive” in each case. The Potency result in assay [9], in assay [13] and in [14] was “inactive” throughout. The Potency in assay [4] was 11.8 µM (active). In addition, the call in assay [8], in [10], in assay [11], in [12], in assay [15] and in [16] was inactive.

As to `CC1=CCCC(C)(C)C12CCC(C)O2` (stereo not drawn), the Potency result in [1], in assay [2], in assay [3], in assay [4], in assay [5] and in [6] was “inactive” throughout. Moreover, the Potency entry in assay [7], in [9], in assay [13] and in assay [14] was “inactive” in each case. The compound was classed as inactive in [8], in assay [10], in assay [11], in assay [12], in [15] and in assay [16].

For `NCC(=O)CCC(=O)O`, the Potency result in [1], in assay [2], in assay [3], in assay [4], in assay [5] and in [6] was “inactive” in each case. The Potency result in assay [7], in assay [9], in [13], in assay [14], in [17] and in assay [19] was “inactive” in each case. Moreover, the outcome in [8], in assay [10], in [11], in assay [12], in assay [15] and in [16] was inactive.

Consider `C#CCN(C)CCCOc1ccc(Cl)cc1Cl`, for which the Potency result in assay [1], in assay [2], in assay [3], in assay [4], in [5] and in assay [6] was “inactive” throughout. The Potency entry in assay [7], in assay [9], in assay [13], in assay [14], in assay [18] and in assay [17] was “inactive” throughout. The Potency result in [19] was “inactive”. The outcome in assay [8], in [10], in assay [11], in assay [12], in [15] and in [16] was inactive.
